Inconclusive results are not listed. Entries that show only a call come without a potency. Calls of active or inactive are those of the source. The call rests on the fitted dose curve; in most records, active means well fitted activation curve with a large enough effect; inconclusive means small, poorly fitted or top-dose-only effect; inactive means no such curve, though single readings can be large or run the other way.
biological target: Relaxin receptor 1 (Homo sapiens) (UniProt Q9HBX9); assay: qHTS Assay for Agonists of the Relaxin Receptor RXFP1: THP1 Hit Validation; conditions: THP1-RXFP1 cells, cAMP TR-FRET, 30 min; series mostly up to 115 µM; further: nearly all actives have a fitted effect of over 60% in size
Sequence (Q9HBX9 whole entry, looked up): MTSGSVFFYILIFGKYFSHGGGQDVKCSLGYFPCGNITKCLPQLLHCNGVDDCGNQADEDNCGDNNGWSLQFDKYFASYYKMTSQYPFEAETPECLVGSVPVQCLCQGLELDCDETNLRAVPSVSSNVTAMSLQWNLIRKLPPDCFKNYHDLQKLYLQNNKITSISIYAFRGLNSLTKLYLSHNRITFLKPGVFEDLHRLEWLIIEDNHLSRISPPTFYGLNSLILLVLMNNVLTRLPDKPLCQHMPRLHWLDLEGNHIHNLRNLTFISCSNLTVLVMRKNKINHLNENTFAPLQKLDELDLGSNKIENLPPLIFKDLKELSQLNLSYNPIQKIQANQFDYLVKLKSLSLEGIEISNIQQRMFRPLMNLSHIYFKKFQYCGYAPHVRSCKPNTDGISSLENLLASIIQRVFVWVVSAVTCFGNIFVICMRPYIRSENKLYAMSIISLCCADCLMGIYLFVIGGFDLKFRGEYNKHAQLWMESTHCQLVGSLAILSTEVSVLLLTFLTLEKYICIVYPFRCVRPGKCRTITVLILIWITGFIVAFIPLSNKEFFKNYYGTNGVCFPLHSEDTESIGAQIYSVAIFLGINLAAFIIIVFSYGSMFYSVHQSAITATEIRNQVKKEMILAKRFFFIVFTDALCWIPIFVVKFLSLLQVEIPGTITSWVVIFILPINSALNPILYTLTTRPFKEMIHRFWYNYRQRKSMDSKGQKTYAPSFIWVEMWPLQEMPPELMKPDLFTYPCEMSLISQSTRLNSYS
Outline: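 Stable RXFP1 THP1 line; 30 min compound exposure at 37C in presence of Ro 20174; cAMP detected by HTRF after lysis.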
Potency means the concentration at half of the fitted maximal effect.

Structure (SMILES) | Potency
CCN(c1ccccc1)S(=O)(=O)c1ccc(OC)c(NC(=O)C2CC(=O)N(Cc3ccccc3)C2)c1 (centres undefined) | inactive
CCN(CC)CCCCCC(=O)Nc1ccccc1C(=O)Nc1ccccc1 | inactive
Nc1ncnc2c1ncn2C1OC(CO)C(O)C1O (centres undefined) | inactive
C[C@H](Cc1ccccc1)Nc1ncnc2c1ncn2[C@@H]1O[C@H](CO)[C@@H](O)[C@H]1O | inactive
Cc1ccc(-c2ccc3nnc(SCC(=O)NCC4CCCO4)n3n2)cc1 (centres undefined) | inactive
Cc1cccc2cc(C#N)c(SCC(=O)NCc3cccs3)nc12 | 19.4 µM (active)
O=C(O)c1cc(-c2ccc(Br)s2)nc2ccccc12 | 3.08 µM (active)
CCN(CC)S(=O)(=O)c1ccc(N2CCOCC2)c(NC(=O)c2cccc(C#N)c2)c1 | 27.5 µM (active)
O=C1/C(=C/c2ccc(O)c(O)c2)Oc2cc(O)ccc21 | inactive
CCn1c(=O)c2cc(C(=O)Nc3cccc(C(C)=O)c3)sc2c2ccccc21 | inactive
CC1C/C(=N\NC(N)=S)c2cc(Cl)ccc2S1 (centres undefined) | inactive
COC(=O)c1c(N2C(=O)CC(Sc3ncccc3C(=O)O)C2=O)sc(C)c1C (centres undefined) | inactive
Cc1ccc2cc(CN(C(=O)c3cccs3)c3ccccc3)c(=O)[nH]c2c1 | inactive
COc1ccc(S(=O)(=O)Nc2ccccn2)c(C)c1C | inactive
CN(C)c1ccc(C(=S)N2CCN(S(=O)(=O)c3ccccc3)CC2)cc1 | inactive
CCOC(=O)CCCCC(=O)c1[nH]c(=O)[nH]c1CSc1nnc2c3cc(Br)ccc3n(C)c2n1 | 8.68 µM (active)
Cc1cccc(N2C(=O)C(O)=C(C(=O)c3cccs3)C2c2ccc(C(C)C)cc2)n1 (centres undefined) | inactive
COc1ccccc1CNS(=O)(=O)c1cc(CN2C(=O)c3cccnc3C2=O)ccc1OC | 17.4 µM (active)
Cc1cccc(C(=O)Nc2ccccc2C(=O)NCc2ccco2)c1 | inactive
C=C(C)C(=O)Nc1cccc(C2=NOC3(C2)C[C@@H](C(N)=O)N(C(=O)c2ccc(Cl)cc2)C3)c1 (some centres undefined) | inactive

Structure (SMILES) | Potency
CCCN(CCC)S(=O)(=O)c1cc(CN2C(=O)c3cccnc3C2=O)ccc1OC | 24.5 µM (active)
O=C(O)c1cccc(CSc2nnc(Cc3ccccc3)o2)c1 | inactive
CC(=O)c1c(C)[nH]c(C(=O)OCc2cc(=O)n3cc(Br)ccc3n2)c1C | 8.68 µM (active)
Cc1cccc(NC(=O)c2ccccc2NC(=O)C2CCCCC2)c1C | inactive
COc1ccc(CNC(=O)CN2C(=O)NC(C)(c3cccc(Br)c3)C2=O)cc1 (centres undefined) | inactive
CCC(=O)Nc1ccc(-n2nnnc2SCC(=O)NNC(=O)c2ccco2)cc1 | inactive
Nc1cc2ccncc2c2ccccc12 | inactive
CCN(CC)S(=O)(=O)c1cccc(N=Nc2c(O)c3ccccc3oc2=O)c1 | 9.77 µM (active)
CCOC(=O)CNC(=O)CSc1nc2c(C)cccc2cc1CC | 19.4 µM (active)
CN(C)c1ccc(NC(=O)C2C3C=CC(C3)C2C(=O)O)cc1 (centres undefined) | inactive
CCc1cc2cc3c(cc2nc1SCC(=O)Nc1nccs1)OCO3 | 21.8 µM (active)
CC(C)(C)C(=O)Nc1ccccc1C(=O)NCc1ccco1 | inactive
O=C(O)CCSc1ccc2ccccc2n1 | 19.4 µM (active)
CC1(C(=O)Nc2nc3ccccc3s2)CC1(Br)Br (centres undefined) | inactive
NC(=S)c1cc2ccc(O)cc2oc1=O | 4.88 µM (active)
CCNc1nc(NCC)nc(N(C)/N=C/c2ccco2)n1 | inactive
CCc1cc2c(=O)nc3n(c2s1)Cc1ccccc1/C3=C(/O)c1cccc([N+](=O)[O-])c1 | 0.87 µM (active)
COc1cccc(C(=O)CSc2nnc(-c3cc(OC)cc(OC)c3)o2)c1 | 12.3 µM (active)
CCC1(C)Cc2c(sc3c2c2ncnn2c2nnc(SCC(=O)NCc4ccco4)n32)CO1 (centres undefined) | 11 µM (active)

From PubChem BioAssay AID492949 (National Center for Advancing Translational Sciences (NCATS), 2010)
